We go through 30 compounds from PubChem BioAssay AID999 (SRMLSC, 2007).

Calls of active or inactive are those of the source.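 How the source made its calls: active means viability at or below 21.59%, 3 SD under the median of tested compounds; inactive means the rest.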

What is called viability is a read-out of living cells in per cent, often relative to untreated cells.

The nature of the assay: viability loss in PTEN-deleted cells – cell-based, validation, diverse DP compound set (AID 999).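 Further: 100% = median luminescence of untreated cell control wells and 0% = no signal.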 To be noted: HCT116 PTEN-null viability, CellTiter-Glo, 60 h; at 10 µM; active compounds read low. (ATP-based viability assays read luminescence as a measure of living cells.)
Take `CC(C)CC(=O)N[C@H](C(=O)N[C@H](C(=O)N[C@@H](CC(C)C)[C@@H](O)CC(=O)N[C@@H](C)C(=O)N[C@@H](CC(C)C)[C@@H](O)CC(=O)O)C(C)C)C(C)C`: the viability is 98.2% (inactive). Consider `CN(C)c1ccc(/C=C2\C(=O)Nc3ccccc32)cc1`, for which the viability is 86.2% (inactive).

For `CC(=O)[C@H]1[C@H](C#N)CC2C3CC=C4C[C@@H](O)CCC4(C)C3CCC21C` (stereo not given in full), the viability is 94.8% (inactive). With `COc1ccc(CC(N)C(=O)N[C@H]2[C@@H](O)[C@H](n3cnc4c(N(C)C)ncnc43)O[C@@H]2CO)cc1` (stereo not given in full), the viability is 5.97% (active). In the case of `CO[C@@H]1[C@@H](OC(N)=O)[C@@H](O)[C@H](Oc2ccc3c(O)c(NC(=O)c4ccc(O)c(CC=C(C)C)c4)c(=O)oc3c2C)OC1(C)C`, the viability was 88% (inactive). With `COc1cc(CNC(=O)CCCC/C=C/C(C)C)ccc1O` the figure was 99.3% (inactive). For the compound `CC(=O)N1CCN(c2ccc(OC[C@H]3CO[C@](Cn4ccnc4)(c4ccc(Cl)cc4Cl)O3)cc2)CC1`, the viability is 70.7% (inactive).

Regarding `Cc1ccc(Cl)c(Nc2ccccc2C(=O)O)c1Cl`, the viability is 98.1% (inactive).

On to `CC(=O)N[C@H]1C(O[C@@H]2O[C@H](C[C@@H](O)[C@H]3O[C@@H](N4CCC(=O)NC4=O)[C@H](O)[C@@H]3O)[C@H](O)[C@H](O)[C@H]2NC(=O)/C=C/CCCCCCCCCCC(C)C)OC(CO)[C@@H](O)[C@@H]1O` (stereo not given in full), for which the viability was 52.8% (inactive). As for `CCC[C@@H]1C[C@@H](C(=O)NC(C(C)Cl)[C@H]2O[C@H](SC)[C@H](O)[C@@H](O)[C@H]2O)N(C)C1` (stereo not given in full), the viability was 100% (inactive). With `Nc1c(N=Nc2ccc(-c3ccc(N=Nc4cc(S(=O)(=O)O)c5ccccc5c4N)cc3)cc2)cc(S(=O)(=O)O)c2ccccc12`, the viability was 86.5% (inactive). In the case of `COc1ccc2cc3[n+](cc2c1OC)CCc1cc2c(cc1-3)OCO2`, the viability is 82.9% (inactive). Take `CC1(C)[C@@H](O[C@H]2O[C@H](C(=O)O)[C@@H](O)[C@H](O)[C@H]2O[C@@H]2O[C@H](C(=O)O)[C@@H](O)[C@H](O)[C@H]2O)CC[C@]2(C)[C@H]3C(=O)C=C4[C@@H]5C[C@@](C)(C(=O)O)CC[C@]5(C)CC[C@@]4(C)[C@]3(C)CC[C@@H]12`: the viability is 103% (inactive).

Turning to `C=CC1(C)CC(=O)C2(O)C(C)(O1)C(OC(C)=O)C(O)C1C(C)(C)CCC(O)C12C` (stereo not given), the viability was 85.5% (inactive). As to `c1ccc2nc3ccccc3cc2c1`, the viability was 99.8% (inactive). With `C=C1OC(CO)(n2cnc3c(N)ncnc32)C(O)C1O` (stereo not given) the figure was 92.8% (inactive); with `C[C@]12CCC(=O)C=C1CC[C@@H]1[C@@H]2[C@@H](O)C[C@@]2(C)[C@H]1CC[C@]2(O)C(=O)CO`, 99.2% (inactive). For `O=C(O)c1cc(=O)c2c(OCC(O)COc3cccc4oc(C(=O)O)cc(=O)c34)cccc2o1`, the viability is 98.8% (inactive). `Cn1cnc2c(NCc3ccccc3)nc(NCCO)nc21`: the viability is 90.6% (inactive). Consider `CCOC(=O)C(C)(C)Oc1ccc(Cl)cc1`, for which the viability was 100% (inactive). As for `NC(=O)c1cccc(N)c1`, the viability was 94.5% (inactive).

Turning to `O=c1c2ccccc2nc2n1CCc1c-2[nH]c2ccccc12`, the viability is 93.4% (inactive). With `C=C(CCC12O[C@H](C(=O)O)[C@@](O)(C(=O)O)[C@](C(=O)O)(O1)[C@H](OC(=O)/C=C/[C@@H](C)C[C@@H](C)CC)[C@H]2O)[C@@H](OC(C)=O)[C@H](C)Cc1ccccc1` the figure was 98.3% (inactive); with `C[C@@]12C=Cc3occc3C1CC[C@@]13C[C@@H](CCC12)[C@@](O)(CO)C3` (stereo not given in full), 93.5% (inactive). As for `CC(C)C[C@H]1C(=O)N2CCC[C@H]2[C@]2(O)O[C@](NC(=O)[C@@H]3C=C4c5cccc6[nH]c(Br)c(c56)C[C@H]4N(C)C3)(C(C)C)C(=O)N12`, the viability is 76.4% (inactive). Take `CC(C)=CCC[C@](C)(O[C@@H]1O[C@H](CO)[C@@H](O)[C@H](O)[C@H]1O)[C@H]1CC[C@]2(C)[C@@H]1[C@H](O)C[C@@H]1[C@@]3(C)CC[C@H](O[C@@H]4O[C@H](CO)[C@@H](O)[C@H](O)[C@H]4O[C@@H]4O[C@H](CO)[C@@H](O)[C@H](O)[C@H]4O)C(C)(C)[C@@H]3[C@@H](O)C[C@]12C`: the viability is 92% (inactive).

In the case of `C[C@@H]1CC2C3CCC4=CC(=O)C=CC4(C)[C@@]3(F)[C@@H](O)CC2(C)[C@@]1(O)C(=O)CO` (stereo not given in full), the viability was 105% (inactive). Take `Nc1nc2ncc(CNc3ccc(C(=O)NC(CCC(=O)O)C(=O)O)cc3)nc2c(=O)[nH]1` (stereo not given): the viability was 99.5% (inactive). Consider `CCCC[C@@H](C=O)NC(=O)[C@H](CC(C)C)NC(=O)[C@H](CC(C)C)NC(C)=O`, for which the viability was 15.1% (active).

As for `O=C(c1ccc(OCCN2CCCCC2)cc1)c1c(-c2ccc(O)cc2)sc2cc(O)ccc12`, the viability is 61.1% (inactive).
